The text below walks through data of PubChem BioAssay (Tox21).

Results filed as inconclusive are left out. A call without a number means that no potency is given here. The source made the active and inactive calls. Calls follow the shape of the dose curve; as a rule, active = well fitted cell-killing curve with a large enough effect in the repeat runs; inconclusive = weak or mixed curves, or effect the other way; inactive = flat fitted curve, though single readings scatter.
Potency is read from the fitted curve at half-maximal effect.

This test in a line: qHTS assay to identify small molecule antagonists of the androgen receptor (AR) signaling pathway using the MDA cell line - cell viability counter screen (AID 743041; also: nearly all actives have a fitted effect of over 45% in size). The settings on record: MDA-kb2 viability, CellTiter-Fluor, 16 h, cells co-treated with R1881 androgen agonist; series mostly up to 70.3 µM. The text has this:
National Center for Advancing Translational Sciences [NCATS]
NIH Chemical Genomics Center [NCGC]
U.S. Environmental Protection Agency [EPA]
National Institutes of Environmental Health Sciences [NIEHS]
National Toxicology Program [NTP]
U.S. Food and Drug Administration [FDA]
Androgen receptor (AR), a nuclear hormone receptor, plays a critical role in AR-dependent prostate cancer and other androgen related diseases. Endocrine disrupting chemicals (EDCs) and their interactions with steroid hormone receptors like AR may cause disruption of normal endocrine function as well as interfere with metabolic homeostasis, reproduction, developmental and behavioral functions. To identify the compounds that inhibit AR signaling, MDA-kb2 AR-luc cell line (from ATCC, deposited by Wilson et al.) was used to screen the Tox21 10K compound library. MDA-kb2 AR-luc cell line is human breast carcinoma cell line that was stably transfected with a luciferase reporter gene under control of the MMTV promoter containing response elements for both androgen receptor (AR) and glucocorticoid receptor (GR). The cytotoxicity of the Tox21 compound library against the MDA-kb2 AR-luc cell line was tested in parallel by measuring the cell viability using CellTiter-Fluor assay (Promega, Madison, WI) in the same wells.
Tox21 Assay Protocol Summary:
MDA-kb2 AR-luc cells were dispensed at 3,000 cells/4 uL/well of culture medium into white wall/solid-bottom 1536-well plates using a Multidrop Combi (ThermoFisher Scientific, Waltham, MA) dispenser. After the assay plates were incubated at a 37C and 0% CO2 for 5 hr, 23 nL of compounds dissolved in DMSO, positive controls or DMSO only was transferred to the assay plate by a Pintool station (Kalypsys, San Diego, CA), followed by addition of 1 uL of agonist (R1881) in culture medium using a Bioraptr Flying Reagent Dispenser (FRD) workstation (Beckman Coulter, Indianapolis, IN, USA). The plates were incubated at a 37C and 0% CO2 for 16 h. After 15.5 h incubation, 1uL of CellTiter-Fluor reagent (Promega) was added using a Bioraptr FRD to each plate for measuring cytotoxicity. The fluorescence intensity was quantified on a ViewLux plate reader (PerkinElmer, Shelton, CT) following 30 min incubation at 37C and 0% CO2.
For orientation: qHTS replaces the single test concentration by a dilution series.
Take `CCOS(C)(=O)=O`: the Potency result was “inactive”.
As for `C=CCC1([C@H](C)CCC)C(=O)NC(=O)NC1=O`, the Potency result was “inactive”.
As to `Nc1ccc(N=Nc2ccc(-c3ccc(N=Nc4c(S(=O)(=O)O)cc5cc(S(=O)(=O)O)c(N=Nc6ccccc6)c(O)c5c4N)cc3)cc2)c(N)c1`, the Potency entry was “inactive”.
On to `CCOP(=O)(OCC)O/C(=C/Cl)c1ccc(Cl)cc1Cl`, for which the Potency entry is “inactive”.
As for `O=S1OC[C@@H]2[C@H](CO1)[C@]1(Cl)C(Cl)=C(Cl)[C@@]2(Cl)C1(Cl)Cl` (stereo not given in full), the Potency entry is “inactive”.
`Clc1cc(C(Cl)(Cl)Cl)cnc1Cl`: the Potency entry is “inactive”.
As for `OC(c1ccc(Cl)cc1)(c1ccc(Cl)cc1)c1cccnc1`, the Potency entry is “inactive”.
The entry for `CC(=O)[C@H]1CC[C@H]2[C@@H]3CC[C@H]4C[C@](C)(O)CC[C@]4(C)[C@H]3CC[C@]12C` is “inactive”.
`N#CCC#N`: the Potency entry was “inactive”.
For `CC(O)(CS(=O)(=O)c1ccc(F)cc1)C(=O)Nc1ccc(C#N)c(C(F)(F)F)c1` (stereo not given), the Potency result was “inactive”.
`O=C(O)c1ccccc1C(=O)Nc1cccc2ccccc12`: the Potency result is “inactive”.
With `NC(=O)C(Cl)(Cl)Cl`, the Potency result is “inactive”.
As to `CC(c1ccc(O)cc1)(c1ccc(O)cc1)c1ccc(O)cc1`, the Potency entry is “inactive”.
For the molecule `CC(C)N(C(=O)COc1nnc(C(F)(F)F)s1)c1ccc(F)cc1`, the Potency entry was “inactive”.
For `BrCCCCBr` the value was “inactive”.
Take `O=C(NC(=O)c1c(F)cccc1F)Nc1ccc(OC(F)(F)C(F)OC(F)(F)F)c(Cl)c1` (stereo not given): the Potency entry was “inactive”.
For `CNC(C)Cc1ccccc1OC` (stereo not given), the Potency result is “inactive”.
For `ClC=C(Cl)Cl` the value was “inactive”; for `ClCc1ccccc1`, “inactive”.
Consider `CC(C)=CCOc1c2occc2cc2ccc(=O)oc12`, for which the Potency entry was “inactive”.
For `S=C=NCc1ccccc1` the value was “inactive”.
Regarding `Oc1ccc(Cl)c(Cl)c1Cl`, the Potency result is “inactive”.
The entry for `COc1cc(CC(C)N)cc2c1OCO2` (stereo not given) is “inactive”; for `O=[N+]([O-])c1cc(C(F)(F)F)cc([N+](=O)[O-])c1Cl` it is 43.5 µM (active); for `N#C/C(N)=C(/N)C#N` it is “inactive”.
For `O=C1C(Cl)C(CCl)CN1c1cccc(C(F)(F)F)c1` (stereo not given), the Potency result was “inactive”.
The entry for `CS/C(C)=N/OC(=O)N(C)SN(C)C(=O)O/N=C(\C)SC` is “inactive”.
In the case of `c1ccc(C2CC2)c(OCC2=NCCN2)c1`, the Potency entry was “inactive”.
Take `CC(=O)CCC(C)=O`: the Potency entry is “inactive”.
Turning to `C=CC(=O)OC`, the Potency entry was “inactive”.
Turning to `CC1CC(CC2CCC(N)C(C)C2)CCC1N` (stereo not given), the Potency is 31.1 µM (active).
As to `CO/C=C(/C(=O)OC)c1ccccc1COc1cccc(C(F)(F)F)n1`, the Potency result is “inactive”.
Turning to `c1ccoc1`, the Potency result is “inactive”.
`Cl/C=C\Cl`: the Potency entry is “inactive”.
For `O=Cc1ccc(Cl)cc1Cl` the value was “inactive”; for `COC(=O)C(Cl)C(=O)OC`, “inactive”.
Turning to `CCCN(CC1CC1)c1c([N+](=O)[O-])cc(C(F)(F)F)cc1[N+](=O)[O-]`, the Potency result is “inactive”.
The entry for `CC(C)N(CCC(C(N)=O)(c1ccccc1)c1ccccn1)C(C)C` (stereo not given) is “inactive”; for `O=C1C(=O)c2cccc3cccc1c23` it is “inactive”; for `c1ccc(CN2CCNCC2)cc1` it is “inactive”.
